From the supplement of paper PMC12494721
Counter-ions that a name gives are not always drawn.

What was measured:
Settings in all cases: incubation time: 27 h, anaerobic, 37 °C;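 for the amine columns active = adjusted P below 0.05 in both replicates with a change the same way and a mean fold change under 0.8 or over 1.25; inactive = the rest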
[1] = system: Clostridium sporogenes DSM 1664; experiment: growth (OD595) fold change vs plate DMSO controls (fold change (ratio)); higher = more growth
Summary of the method: (§1)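 Growth is the fold change relative to the median of plate DMSO controls. Readings came from anaerobic mGAM cultures in 96-well plates grown for 27 h at 37 °C and read at 595 nm. They were blank-subtracted, corrected for compound background with 20 µM compound solutions in water, and converted to OD with a calibration factor of 5. Values are means of 2 biological replicates, and fold changes above 1.5 were set to NA.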

Escherichia coli IAI1 [2] = experiment: as above
Summary of the method: as §1

[3] = system: Klebsiella aerogenes DSM 30053; experiment: as above
Summary of the method: as §1

[4] = system: Ruminococcus gnavus DSM 108212; experiment: as above
Summary of the method: as §1

[5] = system: Klebsiella aerogenes DSM 30053; experiment: fold change of Histamine concentration vs plate DMSO controls (fold change (ratio)); higher = more amine produced, active = hit call of the paper (significant change in both replicates, either direction)
Summary of the method: (§2)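 Amine values are fold changes relative to DMSO-only wells on the same plate. They derive from 27 h, 37 °C anaerobic mGAM cultures of four gut bacterial strains in 80 µL wells, dosed at 20 µM final, or 50 µM final for sweeteners. Extraction of the whole culture, LC–triple-quadrupole MS in dynamic MRM mode, external calibration curves and within-batch drift correction were used, with 2 biological replicates averaged.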

[6] = system: Clostridium sporogenes DSM 1664; experiment: fold change of Tryptamine concentration vs plate DMSO controls (fold change (ratio)); higher = more amine produced, active = hit call of the paper (significant change in both replicates, either direction)
Summary of the method: as §2

[7] = system: Ruminococcus gnavus DSM 108212; experiment: as above
Summary of the method: as §2

Escherichia coli IAI1 [8] = experiment: fold change of Putrescine concentration vs plate DMSO controls (fold change (ratio)); higher = more amine produced, active = hit call of the paper (significant change in both replicates, either direction)
Summary of the method: as §2

[9] = system: Klebsiella aerogenes DSM 30053; experiment: as above
Summary of the method: as §2

Escherichia coli IAI1 [10] = experiment: fold change of Cadaverine concentration vs plate DMSO controls (fold change (ratio)); higher = more amine produced, active = hit call of the paper (significant change in both replicates, either direction)
Summary of the method: as §2

[11] = system: Klebsiella aerogenes DSM 30053; experiment: as above
Summary of the method: as §2

[12] = system: Ruminococcus gnavus DSM 108212; experiment: fold change of 2-Phenylethylamine concentration vs plate DMSO controls (fold change (ratio)); higher = more amine produced, active = hit call of the paper (significant change in both replicates, either direction)
Summary of the method: as §2

Structure (SMILES) | growth [1] | growth (Escherichia coli IAI1 [2]) | growth [3] | growth [4] | fold change of Histamine concentration [5] | fold change of Tryptamine concentration [6] | fold change of Tryptamine concentration [7] | fold change of Putrescine concentration (Escherichia coli IAI1 [8]) | fold change of Putrescine concentration [9] | fold change of Cadaverine concentration (Escherichia coli IAI1 [10]) | fold change of Cadaverine concentration [11] | fold change of 2-Phenylethylamine concentration [12]
CC[C@H](c1ccc(O)cc1)[C@@H](CC)c1ccc(O)cc1 [Hexestrol] (20 µM) | 0.933 | 1.03 | 0.999 | 0.869 | 1.06 (inactive) | 0.609 (active) | 0.789 (active) | 1.05 (inactive) | 1.01 (inactive) | 1.06 (inactive) | 0.989 (inactive) | 0.749 (inactive)
COC(=O)[C@H](Cc1ccccc1)NC(=O)[C@@H](N)CC(=O)O [Aspartame] (50 µM) | 1.05 | 0.921 | 0.997 | 1.01 | 1.03 (inactive) | 0.944 (inactive) | 1.01 (inactive) | 0.968 (inactive) | 1.01 (inactive) | 1.04 (inactive) | 0.99 (inactive) | 1.04 (inactive)
c1ccc(CN(CC2=NCCN2)c2ccccc2)cc1 [Antazoline hydrochloride] (20 µM) | 0.903 | 0.968 | 0.958 | 0.834 | 1.06 (inactive) | 0.965 (inactive) | 1.06 (inactive) | 0.929 (inactive) | 1.01 (inactive) | 1.07 (inactive) | 0.998 (inactive) | 1.08 (inactive)
NS(=O)(=O)c1cc2c(cc1Cl)N=C(CSCc1ccccc1)NS2(=O)=O [Benzthiazide] (20 µM) | 1.1 | 0.998 | 1.02 | 1.08 | 0.978 (inactive) | 0.983 (inactive) | 0.961 (inactive) | 0.975 (inactive) | 0.993 (inactive) | 1.02 (inactive) | 0.993 (inactive) | 0.939 (inactive)
O=C1c2cccc3c2[C@H](CCC3)CN1[C@@H]1CN2CCC1CC2 [Palonosetron hydrochloride] (20 µM) | 1 | 1.05 | 0.978 | 0.887 | 1.09 (inactive) | 0.963 (inactive) | 1.04 (inactive) | 1.06 (inactive) | 0.996 (inactive) | 0.979 (inactive) | 0.983 (inactive) | 1.04 (inactive)
O=C(NCCO[N+](=O)[O-])c1cccnc1 [Nicorandil] (20 µM) | 1.03 | 0.985 | 0.928 | 1.35 | 1.06 (inactive) | 1.04 (inactive) | 1.03 (inactive) | 1.05 (inactive) | 1.03 (inactive) | 0.981 (inactive) | 1 (inactive) | 1 (inactive)
COc1ccc2[nH]cc(CCNC(C)=O)c2c1 [Melatonin] (20 µM) | 0.916 | 0.932 | 1.06 | 0.789 | 0.94 (inactive) | 1.03 (inactive) | 1.01 (inactive) | 0.98 (inactive) | 0.999 (inactive) | 0.999 (inactive) | 1 (inactive) | 0.98 (inactive)
COc1ccc(-c2cc(=O)c3c(O)cc(O[C@@H]4O[C@H](CO[C@@H]5O[C@@H](C)[C@H](O)[C@@H](O)[C@H]5O)[C@@H](O)[C@H](O)[C@H]4O)cc3o2)cc1O [Diosmin] (20 µM) | 1.12 | 0.976 | 1.01 | 1.1 | 0.924 (inactive) | 0.985 (inactive) | 0.97 (inactive) | 0.961 (inactive) | 0.992 (inactive) | 0.971 (inactive) | 1.02 (inactive) | 1 (inactive)
CS(=O)(=O)CCNCc1ccc(-c2ccc3ncnc(Nc4ccc(OCc5cccc(F)c5)c(Cl)c4)c3c2)o1 [Lapatinib] (20 µM) | 1.05 | 1.05 | 1.02 | 1.01 | 1.03 (inactive) | 0.977 (inactive) | 1.03 (inactive) | 0.977 (inactive) | 1.02 (inactive) | 1.04 (inactive) | 1.01 (inactive) | 0.999 (inactive)
CCCCCCOc1ccccc1C(N)=O [Exalamide] (20 µM) | 1.34 | 0.997 | 1.03 | 1.23 | 0.934 (inactive) | 0.949 (inactive) | 0.95 (inactive) | 0.952 (inactive) | 1.01 (inactive) | 1.03 (inactive) | 0.997 (inactive) | 0.936 (inactive)
COc1cc(C(=O)NC2CCCNC2)cc(OC)c1OC (centres undefined) [Troxipide] (20 µM) | 0.822 | 1.02 | 0.99 | 0.845 | 0.989 (inactive) | 1.03 (inactive) | 1.06 (inactive) | 0.965 (inactive) | 0.983 (inactive) | 0.978 (inactive) | 0.996 (inactive) | 1.02 (inactive)
CC[C@H](C)C(=O)O[C@H]1C[C@@H](C)C=C2C=C[C@H](C)[C@H](CC[C@@H]3C[C@@H](O)CC(=O)O3)[C@H]21 [Lovastatin] (20 µM) | 1.13 | 1 | 0.995 | 1.16 | 1.05 (inactive) | 0.945 (inactive) | 0.995 (inactive) | 0.975 (inactive) | 1.02 (inactive) | 1.01 (inactive) | 0.999 (inactive) | 0.984 (inactive)
C[N+](C)(C)CCCCCC[N+](C)(C)C [Hexamethonium dibromide dihydrate] (20 µM) | 0.959 | 0.998 | 1 | 0.892 | 1.02 (inactive) | 1.02 (inactive) | 1.03 (inactive) | 1.04 (inactive) | 0.982 (inactive) | 0.984 (inactive) | 1 (inactive) | 1.01 (inactive)
CNCC(O)c1ccc(OC(=O)C(C)(C)C)c(OC(=O)C(C)(C)C)c1 (centres undefined) [Dipivefrin hydrochloride] (20 µM) | 1.15 | 1.07 | 0.982 | 1.02 | 1.01 (inactive) | 1.15 (inactive) | 1.11 (inactive) | 1.01 (inactive) | 0.981 (inactive) | 0.995 (inactive) | 0.991 (inactive) | 1.16 (inactive)
CCN1CC(CCN2CCOCC2)C(c2ccccc2)(c2ccccc2)C1=O (centres undefined) [Doxapram hydrochloride] (20 µM) | 1.01 | 0.969 | 0.996 | 0.884 | 0.932 (inactive) | 1.09 (inactive) | 1.07 (inactive) | 0.977 (inactive) | 0.978 (inactive) | 1.01 (inactive) | 1.02 (inactive) | 1.08 (inactive)
CC(C)(c1ccc(O)cc1)c1ccc(O)cc1 [Bisphenol A] (20 µM) | 0.972 | 1.04 | 1 | 0.996 | 1.01 (inactive) | 0.959 (inactive) | 0.976 (inactive) | 0.981 (inactive) | 0.988 (inactive) | 0.991 (inactive) | 0.985 (inactive) | 0.942 (inactive)
COc1ccc(OC)c(C(O)CNC(=O)CN)c1 (centres undefined) [Midodrine hydrochloride] (20 µM) | 1.08 | 1.03 | 1.09 | 0.949 | 1.05 (inactive) | 1.03 (inactive) | 1 (inactive) | 1.01 (inactive) | 1 (inactive) | 0.995 (inactive) | 0.995 (inactive) | 1 (inactive)
C[C@H](O)[C@H](O)[C@H]1CNc2[nH]c(N)nc(=O)c2N1 [Sapropterin dihydrochloride] (20 µM) | 1.12 | 0.893 | 0.928 | 0.813 | 0.931 (inactive) | 0.972 (inactive) | 0.945 (inactive) | 1.01 (inactive) | 1.01 (inactive) | 1.03 (inactive) | 1.01 (inactive) | 0.911 (inactive)
CC[C@H](C)[C@H](NC(=O)[C@H](Cc1ccc(O)cc1)NC(=O)[C@@H](NC(=O)[C@H](CCCN=C(N)N)NC(=O)[C@@H](N)CC(=O)O)C(C)C)C(=O)N[C@@H](Cc1cnc[nH]1)C(=O)N1CCC[C@H]1C(=O)N[C@@H](Cc1ccccc1)C(=O)O [Angiotensin II (Human) Trifluoroacetic acid salt] (20 µM) | 1.02 | 1.03 | 0.987 | 0.979 | 1.01 (inactive) | 1.07 (inactive) | 1.09 (inactive) | 0.966 (inactive) | 0.983 (inactive) | 0.934 (inactive) | 0.994 (inactive) | 1.14 (inactive)
CNC(=O)OCc1cccc(COC(=O)NC)n1 [Pyricarbate] (20 µM) | 0.9 | 1.02 | 1.03 | 1.02 | 0.976 (inactive) | 0.953 (inactive) | 1.03 (inactive) | 1.03 (inactive) | 0.995 (inactive) | 1.05 (inactive) | 0.995 (inactive) | 1.06 (inactive)
O=S(=O)(O)CCS [Coenzyme M] (20 µM) | 0.917 | 1.06 | 1 | 1.01 | 1.12 (inactive) | 1.02 (inactive) | 0.951 (inactive) | 1.03 (inactive) | 1.01 (inactive) | 0.979 (inactive) | 0.986 (inactive) | 0.902 (inactive)
C[C@]1(Cn2ccnn2)[C@H](C(=O)O)N2C(=O)C[C@H]2S1(=O)=O [Tazobactam] (20 µM) | 0.105 | 1 | 0.973 | 1.05 | 0.904 (inactive) | 0.703 (active) | 1.05 (inactive) | 1.05 (inactive) | 1.04 (inactive) | 0.989 (inactive) | 1.03 (inactive) | 1.1 (inactive)
